Among all 1,300 compounds or so, about 270 (21%) were called active.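 How the source made its calls: active means dose-dependent rise or fall in viability, either side of zero, with half-maximal concentration at or below a set limit; inconclusive means flat curve at 30 to 70% viability loss, or poor fit; inactive means flat within 30% either way, or potency beyond limit.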 Not all results are given here. Entries with a potency or affinity are not part of this list.

The nature of this assay: A375 melanoma cell viability reduction, dose response, counter-screen for MITF modulator project, cherry-pick samples, set 2 (AID 540335).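 Further: A375 human melanoma cells which do not depend on MITF.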 As to conditions: CellTiter-Glo ATP luminescence, 24 h; series mostly up to 35 µM. On the technique in general: The purpose of a counterscreen is to sort out artefacts and off-target activity.
Turning to `CCn1c(=O)c([N+](=O)[O-])c(Cl)c2ccccc21`, the outcome was inactive.

For the molecule `COc1ccc(C(=O)/C=C/C(=O)N(CC(=O)NC2CCCCC2)Cc2cccs2)c(O)c1`, the outcome was inactive.

For the molecule `Cc1cnc(NC(=O)c2nn(C)cc2[N+](=O)[O-])s1`, the result was inactive.

Take `Cn1cc(C(=O)N/N=C/c2c(O)ccc3ccccc23)ccc1=O`: the call was inactive.

Consider `O=C(CSCC(=O)Nc1ccccc1)N/N=C/c1c(O)ccc2ccccc12`, for which the call was inactive.

In the case of `CCc1ccccc1NC(=O)CN(C)C(=O)Cn1ncc(Cl)c(Cl)c1=O`, the call was inactive.

With `COC(=O)c1ccc2c(c1O)C(=O)c1ccccc1C2=O`, the molecule was called inactive.

For `CC(=O)N(C)C1=C(N2CCOCC2)C(=O)c2ccccc2C1=O`, the molecule was classed as inactive.

Turning to `CCN(CC)CCNC(=O)c1ccc(NC(=O)c2cn(-c3ccccc3)nc2-c2cccs2)cc1`, the call was inactive.

Take `CCS(=O)(=O)c1ccc(N=Nc2ccc(O)c3ncccc23)c(OC)c1`: the result was inactive.

`O=[N+]([O-])c1ccc(-n2nnnc2-c2ccccc2)c([N+](=O)[O-])c1`: the molecule was called inactive.

Take `CCN1CCN(c2ccc(S(=O)(=O)N3CCCCC3)cc2NC(=O)/C=C/c2ccc([N+](=O)[O-])cc2)CC1`: the call was inactive.

Take `CCN1CCN(c2ccc(S(=O)(=O)N3CCCCC3)cc2NC(=O)/C=C/c2cccc(OC)c2OC)CC1`: the molecule was classed as inactive.

As for `O=C(N/N=C/c1ccc([N+](=O)[O-])s1)C(O)c1ccccc1` (stereo not given), the molecule was called inactive.

`CC(/C=N/NC(=O)c1cc(-c2ccncc2)nc2ccccc12)=C\c1ccco1`: the molecule was called inactive.

In the case of `CN1CCN(C2=C(NS(=O)(=O)c3ccccc3)C(=O)c3ccccc3C2=O)CC1`, the outcome was inactive.

`O=C1C(Nc2ccccc2)=C(N2CCCCC2)C(=O)c2ccccc21`: the result was inactive.

For the molecule `CCN1c2ccccc2NC2C1C(C(C)=O)C(=O)N2c1ccc(Cl)cc1` (stereo not given), the molecule was called inactive.

With `C=CCNC1=C(Cl)C(=O)c2ccccc2C1=O`, the molecule was classed as inactive.

In the case of `O=C(NC1=C(Nc2ccc(Cl)cc2)C(=O)c2ccccc2C1=O)c1ccccc1`, the molecule was classed as inactive.

`COC1=C(Nc2ccc(O)cc2)C(=O)c2ccccc2C1=O`: the call was inactive.

In the case of `CCc1ccc(NC2=CC(=O)C(=O)c3ccccc32)cc1`, the molecule was called inactive.

On to `CCNC1=C(Cl)C(=O)c2ccccc2C1=O`, for which the molecule was classed as inactive.

As for `COC1=C(Nc2ccccc2)C(=O)c2ccccc2C1=O`, the call was inactive.

With `COc1ccc(C(=O)/C=C/C(=O)N(CC(=O)NC2CCCCC2)CC2CCCO2)c(O)c1` (stereo not given), the molecule was classed as inactive.

With `CC1=NNC(=O)/C1=C\c1cn(-c2ccccc2)nc1-c1ccc(F)cc1`, the result was inactive.

On to `Cc1ccc(-c2c[n+](Cc3ccc(Cl)c(Cl)c3)c3n2CCC3)cc1`, for which the result was inactive.

Take `COc1cc(/C=C/C(=O)c2ccc3c(c2)OCCO3)cc(Br)c1OCC(=O)N(C)C`: the molecule was classed as inactive.

`O=C(/C=C\c1ccccc1)NCC(=O)N/N=C/c1ccc(O)cc1O`: the molecule was classed as inactive.

Regarding `CC1CCN(CC(CS(=O)(=O)c2ccc([N+](=O)[O-])cc2)N2CCC(C)CC2)CC1` (stereo not given), the result was inactive.

`CCc1ccc(-c2cc(C(=O)Nn3cnnc3)c3ccccc3n2)cc1`: the call was inactive.

On to `Cc1cc(C)cc(NC(=O)c2ccc([N+](=O)[O-])o2)c1`, for which the call was inactive.

Regarding `O=C(CS(=O)c1ccc(C(F)(F)F)cc1[N+](=O)[O-])Oc1ccccc1` (stereo not given), the result was inactive.

As for `Cc1ccccc1-c1nc(CN2CCC(C(=O)NCCCN3CCCC(C)C3)CC2)c(C)o1` (stereo not given), the call was inactive.

Turning to `Cc1cc(C)c2nc3nc(C)cc(C)c3c(N)c2c1`, the molecule was classed as inactive.

Take `Cc1cc(C)c2c(N)c(C(=O)N/N=C/c3ccccc3)sc2n1`: the molecule was classed as inactive.

As for `Cc1oc(-c2ccc(Cl)cc2)nc1CN1CCC(C(=O)NCCCN2CCCC(C)C2)CC1` (stereo not given), the outcome was inactive.

Turning to `FC(F)(F)c1cc(CCN2CCNC[C@@H]2Cc2ccccc2)cc(C(F)(F)F)c1`, the outcome was inactive.

For `O=C(N/N=C\c1ccc([N+](=O)[O-])s1)c1cncc(Br)c1`, the molecule was called inactive.

On to `C#CCCc1ccccc1/C=[N+](/C)[O-]`, for which the molecule was called inactive.

Turning to `N#C/C(=C(/O)c1ccc([N+](=O)[O-])o1)c1nc2ccccc2[nH]1`, the outcome was inactive.

For `O=C(CCl)N1c2ccccc2SCC1c1ccccc1` (stereo not given), the molecule was classed as inactive.

Turning to `O=C(COc1ccc2c(c1)CCC2)N1CCc2ccccc21`, the call was inactive.

Turning to `O=C(Cn1ncc(Cl)c(Cl)c1=O)N1CCOCC1`, the result was inactive.

In the case of `CC(=O)Nc1ccc(S(=O)(=O)NC2=C(N3CCN(C)CC3)C(=O)c3ccccc3C2=O)cc1`, the molecule was classed as inactive.

Take `O=C(Nc1cnc2ccccn2c1=O)c1ccc(F)cc1`: the outcome was inactive.

`CN(C)c1nc(C=C(C#N)C#N)c(Cl)n1-c1ccc(F)cc1`: the molecule was called inactive.

With `O=[N+]([O-])c1ccc(/C=N/n2cnc3ccccc32)s1`, the molecule was called inactive.

Take `CC1CCCC(NC(=O)NC(=O)CCl)C1C` (stereo not given): the molecule was classed as inactive.

Turning to `Cc1ccc(NC(=O)Cn2ncc(Cl)c(Cl)c2=O)cc1S(=O)(=O)N1CCCCC1`, the result was inactive.

Regarding `Cc1cc(Br)ccc1NC(=O)CNC(=O)Cn1ncc(Cl)c(Cl)c1=O`, the molecule was called inactive.

For `Cn1nnnc1Sc1ncnc2scc(-c3ccc(C#N)cc3)c12`, the molecule was classed as inactive.

For the molecule `CCN1c2ccccc2NC2N=C(OC)C(c3ccccc3)C21` (stereo not given), the result was inactive.

With `COCCN(CC(=O)NC1CCCCC1)C(=O)/C=C/C(=O)c1ccc(OC)cc1O`, the outcome was inactive.

In the case of `Cc1ccc(-c2c[n+](Cc3ccc(Cl)cc3)c3n2CCC3)cc1`, the molecule was classed as inactive.

Turning to `Cc1[nH]c2ccccc2c1C(=O)CCl`, the molecule was called inactive.

For `CC(C)C(CCNC1CCN(C)CC1)c1ccc(Cl)cc1` (stereo not given), the call was inactive.

On to `CCN1CCN(C2=C(NS(=O)(=O)c3ccc(Br)cc3)C(=O)c3ccccc3C2=O)CC1`, for which the molecule was classed as inactive.

In the case of `CC1CCC(C(C)C)C(OC(=O)C[n+]2cc(-c3ccc(Cl)cc3)n3c2CCCCC3)C1` (stereo not given), the outcome was inactive.

For the molecule `O=C(O)c1cccc(NC(=S)N/N=C/c2ccccn2)c1`, the molecule was called inactive.

Take `Cc1ccc(C(=O)c2no[n+]([O-])c2C(=O)c2ccc(C)cc2)cc1`: the molecule was classed as inactive.

Turning to `COc1ccc(C(=O)/C=C/C(=O)N(CC(=O)NC2CCCCC2)Cc2ccccc2)c(O)c1`, the molecule was called inactive.

`O=C(Nc1ccc(Cl)c(S(=O)(=O)N2CCOCC2)c1)c1ccc(OCC2CCCO2)cc1` (stereo not given): the molecule was called inactive.

`O=C(Nc1ccccc1N1CCOCC1)c1ccc([N+](=O)[O-])s1`: the result was inactive.

Regarding `O=C(Nc1nc(-c2ccccn2)cs1)c1ccc(F)c(S(=O)(=O)N2CCOCC2)c1`, the result was inactive.

In the case of `COc1ccc(/C=C2\SC(=O)N(CCCC(=O)Nc3cc(Cl)ccc3C(=O)O)C2=O)cc1`, the molecule was called inactive.

Take `Cn1cccc1-c1cc(C(=O)N/N=C/c2cc(Br)ccc2O)[nH]n1`: the molecule was called inactive.

On to `CCOC(=O)CSC1=NC(=O)/C(=C/c2ccc(OC)cc2)S1`, for which the outcome was inactive.

For `N/C(=N\OC(=O)c1ccc(Cl)cc1Cl)c1ccncc1`, the outcome was inactive.

Regarding `COCc1cc(C)nc2sc(C(=O)Nc3ccc(OC)cc3)c(N)c12`, the molecule was called inactive.

As for `O=C1c2ccccc2C(=O)N1CCOc1ccccc1`, the molecule was classed as inactive.

Regarding `CN1CCN(CCCOc2ccc(-c3ccccc3)cc2)CC1`, the molecule was classed as inactive.

Consider `CN=c1scc(-c2ccccc2F)n1/N=C/c1ccc[nH]1`, for which the outcome was inactive.

In the case of `Cc1ccc(NC(=O)CCC(=O)N/N=C/c2ccc([N+](=O)[O-])o2)cc1C`, the molecule was classed as inactive.

For `CC1CC(C)C[N+](=C2C=C(N3CCCC3)CC(C)(C)C2)C1` (stereo not given), the outcome was inactive.

Consider `O=C(Cn1cc(/C=C\[N+](=O)[O-])c2ccccc21)Nc1ccccc1`, for which the molecule was classed as inactive.

Turning to `Cc1ccc(NC(=O)c2ccc([N+](=O)[O-])o2)cc1S(=O)(=O)N1CCOCC1`, the molecule was classed as inactive.

Consider `COc1ccc2oc(C(=O)Nc3ccc(S(=O)(=O)N(C)C4CCN(C)CC4)cc3)c(C)c2c1`, for which the call was inactive.

Turning to `CC(Oc1ccccc1)C(=O)Nc1nc(-c2ccccn2)cs1` (stereo not given), the result was inactive.

Take `C/C(=N\NC(=O)C(C)Oc1ccc([N+](=O)[O-])cc1)c1ccccn1` (stereo not given): the call was inactive.

`CC(C)C(=O)N1CCN(c2ccc(NC(=O)c3ccc([N+](=O)[O-])o3)cc2)CC1`: the result was inactive.

Turning to `CC(C)(C)NC(=O)CCN(/N=C/c1ccc([N+](=O)[O-])o1)C1=NS(=O)(=O)c2ccccc21`, the call was inactive.

Regarding `Cc1c(N=C2C=CC(=O)c3ccccc32)c(=O)n(-c2ccccc2)n1C`, the outcome was inactive.

In the case of `COc1cc(/C=N/NC(N)=O)c(Br)cc1OCC(=O)Nc1ccccc1C`, the call was inactive.

For the molecule `COc1cc(CN2CCC(Cc3ccccc3)CC2)cc(OC)c1OC`, the molecule was classed as inactive.

Turning to `COc1ccc(S(=O)NC2CCCCC2)c(OC)c1C` (stereo not given), the molecule was called inactive.

For `O=C(c1nnsc1S(=O)(=O)c1ccc(Cl)cc1)N1CCOCC1`, the molecule was classed as inactive.

Turning to `Cc1cc(C)c[n+](C2=C([O-])c3ccccc3C(=O)/C2=N\S(=O)(=O)c2cccs2)c1`, the molecule was classed as inactive.

For `O=C(CCl)Nc1cccc(Oc2ccccc2)c1`, the result was inactive.

Take `CC(=O)N1CCc2c(sc(NC(=O)c3ccc([N+](=O)[O-])o3)c2C#N)C1`: the result was inactive.

Turning to `O=C(CC(=O)c1ccccc1)Nc1ccccn1`, the molecule was classed as inactive.

For `CN(c1cccc(NC(=O)COc2ccc(Cl)cc2Cl)c1)S(C)(=O)=O`, the molecule was classed as inactive.

In the case of `O=C1Nc2ccc(Br)cc2/C1=C/C(=O)c1ccc2c(c1)OCO2`, the molecule was classed as inactive.

As for `COc1ccc(/C=N/Nc2cc(C)nc(-n3nc(C)cc3C)n2)c(OC)c1`, the result was inactive.

Turning to `Cc1ccc(S(=O)(=O)/N=C2\C(=O)c3ccccc3C([O-])=C2n2cc[n+](CCC(C)C)c2)cc1`, the molecule was called inactive.

On to `CCC(=O)N1CCN(c2ccc(NC(=O)c3ccc([N+](=O)[O-])o3)cc2)CC1`, for which the molecule was called inactive.

As to `CCN(CC)CCNC(=O)c1c(C)n(-c2ccccc2)c2cc(Br)c(OC)cc12`, the molecule was called inactive.

Turning to `O=C(Cn1ncc(Cl)c(Cl)c1=O)N1CCN(Cc2ccccc2)CC1`, the call was inactive.

`O=C(Cn1ncc(Cl)c(Cl)c1=O)c1ccc(Cl)cc1`: the call was inactive.

Consider `O=C(COC(=O)CCN1C(=O)/C(=C\C=C\c2ccccc2)SC1=S)Nc1cc(F)ccc1F`, for which the molecule was classed as inactive.

In the case of `CC(C)(C)c1ccc(C(=O)Nc2sc3c(c2C(=O)O)CCC3)cc1`, the molecule was called inactive.

As for `CCN1/C(=C/c2cc[n+](C)cc2)C=Cc2cc(C)ccc21`, the result was inactive.

Consider `O=C(Nc1ccc(F)cc1F)c1cc2ccccc2oc1=O`, for which the molecule was called inactive.

Regarding `CC1CCC/C=C/C(=O)c2c(O)cc(O)cc2CC(=O)O1` (stereo not given), the result was inactive.

Consider `COc1ccc(C(=O)/C=C/C(=O)N(CC(=O)NC2CCCCC2)Cc2ccccc2OC)c(O)c1`, for which the result was inactive.

These data come from PubChem BioAssay AID540335 (Broad Institute, 2011).
